# Source: the supplement of paper PMC8728848
# About 410 targets per protein were measured; listed, in parts, are those with the strongest signals and a random draw of the rest.
# Tests used:
# Assay in all cases: glycan array binding signal (z-score within array); higher = stronger binding
# [1] = tested on: GlcNAc(b1-2)Man(a1-3)[GlcNAc(b1-2)Man(a1-6)]Man(b1-4)GlcNAc(b1-4)GlcNAc; settings: glycan notation: IUPAC condensed, linker removed
# Outline: (§1)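 Negative Z-scores can be read as non-binding. The Z-score is calculated within each array and then averaged across arrays of one protein sequence at different concentrations or buffers and across linkers. Arrays, 3228 in all, were curated from the Consortium for Functional Glycomics database and kept only where the protein sequence was available.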
# [2] = tested on: GlcNAc(b1-3)Gal(b1-4)GlcNAc(b1-2)[GlcNAc(b1-3)Gal(b1-4)GlcNAc(b1-6)]Man(a1-6)[GlcNAc(b1-3)Gal(b1-4)GlcNAc(b1-2)Man(a1-3)]Man(b1-4)GlcNAc(b1-4)GlcNAc; settings: glycan notation: IUPAC condensed, linker removed
# Outline: as §1
# [3] = tested on: GlcNAc(b1-2)Man(a1-3)[GlcNAc(b1-4)][GlcNAc(b1-2)Man(a1-6)]Man(b1-4)GlcNAc(b1-4)GlcNAc; settings: glycan notation: IUPAC condensed, linker removed
# Outline: as §1
# [4] = tested on: GlcNAc(b1-2)Man(a1-3)[GlcNAc(b1-4)][GlcNAc(b1-2)Man(a1-6)]Man(b1-4)GlcNAc(b1-4)[Fuc(a1-6)]GlcNAc; settings: glycan notation: IUPAC condensed, linker removed
# Outline: as §1
# [5] = tested on: GlcNAc(b1-2)[GlcNAc(b1-4)]Man(a1-3)[GlcNAc(b1-4)][GlcNAc(b1-2)Man(a1-6)]Man(b1-4)GlcNAc(b1-4)GlcNAc; settings: glycan notation: IUPAC condensed, linker removed; mutation: R125K
# Outline: as §1
# [6] = tested on: GlcNAc(b1-2)[GlcNAc(b1-6)]Man(a1-6)[GlcNAc(b1-2)Man(a1-3)][GlcNAc(b1-4)]Man(b1-4)GlcNAc(b1-4)GlcNAc; settings: glycan notation: IUPAC condensed, linker removed
# Outline: as §1
# [7] = tested on: GlcNAc(b1-2)[GlcNAc(b1-6)]Man(a1-6)[GlcNAc(b1-4)][GlcNAc(b1-2)Man(a1-3)]Man(b1-4)GlcNAc(b1-4)GlcNAc; settings: glycan notation: IUPAC condensed, linker removed; mutation: R125K
# Outline: as §1
# [8] = tested on: GlcNAc(a1-6)Gal(b1-4)GlcNAc; settings: glycan notation: IUPAC condensed, linker removed; mutation: D138V, E140I
# Outline: as §1
# [9] = tested on: GlcNAc(b1-2)Gal(b1-3)GalNAc; settings: glycan notation: IUPAC condensed, linker removed
# Outline: as §1
# [10] = tested on: GlcNAc(b1-2)Man(a1-3)[GlcNAc(b1-2)Man(a1-6)]Man(b1-4)GlcNAc(b1-4)[Fuc(a1-6)]GlcNAc; settings: glycan notation: IUPAC condensed, linker removed
# Outline: as §1
# Sequence of CHT (Homo sapiens) (chain, as listed by the source): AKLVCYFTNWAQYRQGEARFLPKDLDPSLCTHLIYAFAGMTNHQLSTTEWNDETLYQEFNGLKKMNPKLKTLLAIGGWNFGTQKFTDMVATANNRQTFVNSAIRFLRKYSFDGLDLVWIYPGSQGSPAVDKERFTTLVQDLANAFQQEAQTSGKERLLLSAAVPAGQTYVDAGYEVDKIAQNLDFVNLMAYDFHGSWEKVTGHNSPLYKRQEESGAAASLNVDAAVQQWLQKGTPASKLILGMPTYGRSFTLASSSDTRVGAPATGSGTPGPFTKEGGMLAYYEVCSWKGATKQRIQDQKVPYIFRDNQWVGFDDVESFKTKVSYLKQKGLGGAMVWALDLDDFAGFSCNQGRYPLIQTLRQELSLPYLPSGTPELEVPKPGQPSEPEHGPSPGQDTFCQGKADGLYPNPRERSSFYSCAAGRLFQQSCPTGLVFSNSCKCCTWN
# Sequence of Neurocan (Homo sapiens), O14594 (O14594 other isoform, or with tags, fused parts or gaps): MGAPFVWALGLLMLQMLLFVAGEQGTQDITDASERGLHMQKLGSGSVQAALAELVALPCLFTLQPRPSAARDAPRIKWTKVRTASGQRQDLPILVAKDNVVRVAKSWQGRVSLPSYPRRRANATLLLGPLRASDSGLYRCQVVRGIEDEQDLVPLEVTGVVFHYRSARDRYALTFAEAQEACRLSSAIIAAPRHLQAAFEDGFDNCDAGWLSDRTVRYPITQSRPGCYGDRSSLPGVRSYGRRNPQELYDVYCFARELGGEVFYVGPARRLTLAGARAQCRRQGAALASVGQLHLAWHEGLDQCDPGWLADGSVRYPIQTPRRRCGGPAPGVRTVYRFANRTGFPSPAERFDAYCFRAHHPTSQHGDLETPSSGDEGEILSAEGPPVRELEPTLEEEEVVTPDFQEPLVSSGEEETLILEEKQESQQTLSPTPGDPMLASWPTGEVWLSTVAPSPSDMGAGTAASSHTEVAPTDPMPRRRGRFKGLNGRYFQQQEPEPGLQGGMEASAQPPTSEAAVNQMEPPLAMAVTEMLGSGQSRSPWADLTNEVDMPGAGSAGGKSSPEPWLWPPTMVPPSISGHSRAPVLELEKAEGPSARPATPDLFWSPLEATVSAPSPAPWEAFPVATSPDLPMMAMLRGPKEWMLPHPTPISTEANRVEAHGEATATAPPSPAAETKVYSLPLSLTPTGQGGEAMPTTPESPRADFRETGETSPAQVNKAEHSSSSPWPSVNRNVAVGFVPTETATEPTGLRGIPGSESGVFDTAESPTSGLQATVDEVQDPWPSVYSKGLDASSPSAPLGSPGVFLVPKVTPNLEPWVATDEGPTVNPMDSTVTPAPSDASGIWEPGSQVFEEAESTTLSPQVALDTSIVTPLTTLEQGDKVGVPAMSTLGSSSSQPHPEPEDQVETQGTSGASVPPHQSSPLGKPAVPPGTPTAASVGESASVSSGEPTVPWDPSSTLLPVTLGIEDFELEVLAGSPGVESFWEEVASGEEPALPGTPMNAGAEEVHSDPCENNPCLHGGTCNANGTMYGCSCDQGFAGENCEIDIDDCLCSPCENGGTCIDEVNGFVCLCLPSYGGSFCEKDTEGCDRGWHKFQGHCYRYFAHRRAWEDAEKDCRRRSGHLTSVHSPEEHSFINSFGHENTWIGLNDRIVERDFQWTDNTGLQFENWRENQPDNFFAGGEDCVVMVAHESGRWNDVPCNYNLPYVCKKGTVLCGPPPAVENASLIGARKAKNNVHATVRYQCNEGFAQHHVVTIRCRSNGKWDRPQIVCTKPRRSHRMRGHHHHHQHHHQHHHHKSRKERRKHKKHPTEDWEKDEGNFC
# Sequence of C3b (Homo sapiens), P01024 (P01024 23-667): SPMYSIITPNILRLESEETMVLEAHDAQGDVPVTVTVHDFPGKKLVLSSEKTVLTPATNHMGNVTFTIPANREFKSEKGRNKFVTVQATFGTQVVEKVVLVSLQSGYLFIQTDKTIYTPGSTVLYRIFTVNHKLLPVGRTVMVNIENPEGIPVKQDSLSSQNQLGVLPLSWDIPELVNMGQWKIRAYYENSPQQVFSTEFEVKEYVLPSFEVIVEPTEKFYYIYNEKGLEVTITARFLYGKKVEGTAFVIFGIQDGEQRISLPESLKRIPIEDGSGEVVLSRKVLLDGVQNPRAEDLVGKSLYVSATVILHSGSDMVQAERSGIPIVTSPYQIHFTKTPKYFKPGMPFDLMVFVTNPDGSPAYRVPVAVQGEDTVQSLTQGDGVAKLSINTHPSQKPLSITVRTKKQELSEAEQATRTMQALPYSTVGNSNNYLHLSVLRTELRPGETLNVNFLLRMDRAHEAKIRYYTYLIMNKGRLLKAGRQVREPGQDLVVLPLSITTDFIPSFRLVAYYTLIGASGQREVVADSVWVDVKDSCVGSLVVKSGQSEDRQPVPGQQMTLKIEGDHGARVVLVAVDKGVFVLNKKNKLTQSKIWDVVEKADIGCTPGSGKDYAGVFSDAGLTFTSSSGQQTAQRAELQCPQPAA
# Sequence of PILRb (Mus musculus), Q2YSF2 (Q2YSF2 entry or part of it): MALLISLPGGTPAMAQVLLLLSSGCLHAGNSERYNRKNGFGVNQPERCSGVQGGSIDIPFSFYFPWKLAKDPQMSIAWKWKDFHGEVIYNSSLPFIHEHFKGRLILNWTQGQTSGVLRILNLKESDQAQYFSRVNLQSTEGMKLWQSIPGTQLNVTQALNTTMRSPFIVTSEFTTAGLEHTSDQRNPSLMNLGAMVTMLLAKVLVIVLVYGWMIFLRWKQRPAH
# Sequence of Avaren (Actinomycete K97) (chain, as listed by the source): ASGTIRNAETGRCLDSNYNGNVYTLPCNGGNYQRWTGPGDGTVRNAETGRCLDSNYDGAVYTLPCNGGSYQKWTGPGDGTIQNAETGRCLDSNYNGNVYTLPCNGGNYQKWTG
substance,measurement,setting,value
"Neurocan (Homo sapiens), O14594",glycan array binding signal (z-score),[1],-0.834
MpAFP RI GFP (Marinomonas primoryensis),glycan array binding signal (z-score),[2],5.77
Avaren (Actinomycete K97),glycan array binding signal (z-score),[3],-0.134
"Siglec-8 (Homo sapiens), Q9NYZ4",glycan array binding signal (z-score),[1],-0.041
same,glycan array binding signal (z-score),[4],0.376
same,glycan array binding signal (z-score),[5],5.14
same,glycan array binding signal (z-score),[6],-0.061
same,glycan array binding signal (z-score),[7],-0.415
CHT (Homo sapiens),glycan array binding signal (z-score),[8],-0.177
"C3b (Homo sapiens), P01024",glycan array binding signal (z-score),[9],-0.291
"PILRb (Mus musculus), Q2YSF2",glycan array binding signal (z-score),[10],0.569
